The text below walks through data of PubChem BioAssay (Tox21).

Molecules are shown by their SMILES. Records with an inconclusive call do not appear. A call without a number means that no potency is given here. Calls of active or inactive are those of the source. Calls follow the shape of the dose curve; as a rule, active = well fitted cell-killing curve with a large enough effect in the repeat runs; inconclusive = weak or mixed curves, or effect the other way; inactive = no such curve, though single readings can be large or run the other way.
Potency is read from the fitted curve at half-maximal effect.

The nature of the experiment: qHTS assay to identify small molecule antagonists of the thyroid receptor (TR) signaling pathway - cell viability counter screen (AID 743064). Also: nearly all actives have a fitted effect of over 50% in size. Particulars: GH3.TRE-Luc viability, CellTiter-Fluor, 24 h; series mostly up to 70.3 µM. An excerpt:
National Center for Advancing Translational Sciences [NCATS]
NIH Chemical Genomics Center [NCGC]
U.S. Environmental Protection Agency [EPA]
National Institutes of Environmental Health Sciences [NIEHS]
National Toxicology Program [NTP]
U.S. Food and Drug Administration [FDA]
Thyroid receptor (TR), a nuclear hormone receptor, plays an important role in development, proliferation, differentiation, metabolism, brain function, and cardiovascular system. […] To profile the Tox21 10K compound library in TR signaling, a cell-based GH3-TRE-Luc assay (GH3.TRE-Luc cell line, developed by the laboratory of Dr. Albertinka J. Murk, Wageningen University) was used to measure the inhibition of TR. GH3 (rat pituitary tumor) cells stably expressing a TR activity sensor consisting of two TR response elements and a luciferase reporter gene. The cytotoxicity of the Tox21 compound library against the GH3.TRE-Luc cell line was tested in parallel by measuring the cell viability using CellTiter-Fluor assay (Promega, Madison, WI) in the same wells.
Tox21 Assay Protocol Summary:
GH3.TRE-Luc cells were dispensed at 1500 cells/4 uL/well into 1536-well white solid bottom plates using a Multidrop Combi dispenser (Thermo Fisher Scientific Inc., Waltham, MA). After the assay plates were incubated at 37 C for 4 hours, 23 nL of library compound or DMSO controls was transferred to the assay plates by a pintool station (Kalypsys, San Diego, CA), followed by addition of 1 ul of T3 (1 nM, final concentration in the wells) to stimulate TR transactivation. The assay plates were incubated at 37 C for 23.5 h, and then 1 uL of CellTiter-Fluor reagent (Promega, Madision, WI) of measuring cytotoxicity was added to each well using a Bioraptr Flying Reagent Dispenser (FRD) workstation (Beckman Coulter, Indianapolis, IN, USA). The plates were incubated at 37C and 5% CO2 for additional 30 min, and fluorescence intensity was measured by a ViewLux plate reader (PerkinElmer, Shelton, CT).
(qHTS replaces the single test concentration by a dilution series.)
For the compound `CC[N+](C)(CC)CCOC(=O)C1c2ccccc2Oc2ccccc21`, the Potency entry is “inactive”.

Take `CCN[C@H]1C[C@H](C)S(=O)(=O)c2sc(S(N)(=O)=O)cc21`: the Potency entry is “inactive”.

Consider `COc1c(N2CCNC(C)C2)c(F)cc2c(=O)c(C(=O)O)cn(C3CC3)c12` (stereo not given), for which the Potency entry is “inactive”.

`O=C1NC(=O)C2CC=CCC12` (stereo not given): the Potency entry was “inactive”.

`O=CN(CCO)CCO`: the Potency result is “inactive”.

For `CC[N+](CC)(CC(=O)Nc1c(C)cccc1C)Cc1ccccc1` (tested in a mixture with another compound), the Potency entry was “inactive”.

As for `NC(=O)N[C@@H](CCC(=O)O)C(=O)O`, the Potency result was “inactive”.

With `CC1=CC(=O)[C@H]2C[C@@H]1C2(C)C`, the Potency result was “inactive”.

With `Cc1c(N)c(=O)n(-c2ccccc2)n1C`, the Potency result is “inactive”.

Consider `CN1CC(=O)N/C1=N/C(=O)Nc1cccc(Cl)c1`, for which the Potency result was “inactive”.

For the compound `C=CN1CCCCCC1=O`, the Potency result is “inactive”.

With `CCCCCCCCCCOc1cc2c(=O)c(C(=O)OCC)c[nH]c2cc1OCC`, the Potency result is “inactive”.

Consider `CCN1C=CN(C)C1C` (stereo not given), for which the Potency entry was “inactive”.

As to `CCCOC(=O)CC`, the Potency entry is “inactive”.

Turning to `CC1(C)[C@@H]2CC[C@@]1(C)[C@H](O)C2`, the Potency entry was “inactive”.

Consider `CCCCCCC1CCC(=O)O1` (stereo not given), for which the Potency result is “inactive”.

On to `CC(=O)N1C[C@H](O)C[C@H]1C(=O)O`, for which the Potency entry is “inactive”.

For `CC[C@H]1OC(=O)[C@H](C)[C@@H](O[C@H]2C[C@@](C)(OC)[C@@H](O)[C@H](C)O2)[C@H](C)[C@@H](O[C@@H]2O[C@H](C)C[C@H](N(C)C)[C@H]2O)[C@](C)(OC)C[C@@H](C)C(=O)[C@H](C)[C@@H](O)[C@]1(C)O`, the Potency result is “inactive”.

With `O=C(c1ccccc1)C1(O)CCCCC1`, the Potency entry is “inactive”.

For the compound `Cc1cccc(C)c1NC(=O)CC12CCCN1CCC2`, the Potency entry was “inactive”.

For `CCCCN(CCC(=O)OCC)C(C)=O`, the Potency entry is “inactive”.

On to `CC(C)C(=O)OC(=O)C(C)C`, for which the Potency entry is “inactive”.

With `NS(=O)(=O)Cc1noc2ccccc12`, the Potency entry is “inactive”.

As to `CC(C)NNC(=O)c1ccncc1`, the Potency result was “inactive”.

With `c1ccc2sc(SN3CCOCC3)nc2c1`, the Potency entry was “inactive”.

Take `CCCCCC(C)N` (stereo not given): the Potency entry is “inactive”.

Turning to `C=CCCCCCCCCC(=O)OCC`, the Potency entry was “inactive”.

`Nc1ccn([C@@H]2O[C@H](CO)[C@@H](O)[C@@H]2O)c(=O)n1`: the Potency was 0.217 µM (active).

As for `CN1CCN(c2cc3c(nn2)Oc2ccccc2N3C)CC1`, the Potency entry is “inactive”.

Regarding `Clc1cc(Cl)cc(Cl)c1`, the Potency entry was “inactive”.

With `CC[N+](CC)(CC)CCOc1cccc(OCC[N+](CC)(CC)CC)c1OCC[N+](CC)(CC)CC`, the Potency result is “inactive”.

Regarding `NC(=O)N1c2ccccc2CC(=O)c2ccccc21`, the Potency is 13.3 µM (active).

Consider `O=C(O)c1cc(C(=O)O)cc(C(=O)O)c1`, for which the Potency result was “inactive”.

For `CC1=C(C/C=C(\C)CCC[C@H](C)CCC[C@H](C)CCCC(C)C)C(=O)c2ccccc2C1=O`, the Potency result is “inactive”.

Consider `COc1ccccc1OCC1CNC(=O)O1` (stereo not given), for which the Potency result is “inactive”.

Turning to `CC(=O)c1ccccc1[N+](=O)[O-]`, the Potency result was “inactive”.

For `CNC(=O)Nc1ccc(Cl)c(Cl)c1`, the Potency result is “inactive”.

Consider `O=C(CO)[C@@H](O)[C@H](O)[C@@H](O)CO`, for which the Potency entry was “inactive”.

As for `CCCCOC(=O)CCC(C)=O`, the Potency entry was “inactive”.

With `CCOC(=O)C1=NOC(c2ccccc2)(c2ccccc2)C1`, the Potency entry is “inactive”.
